Laboratory results reported in PubChem BioAssay (EPA / NIEHS).
Values joined by “and” are separate entries in the source; they are usually repeats but may differ in a detail not shown here. Identical values can stand only once. Some structures have more than one record in an assay (separate samples or runs), and their calls can disagree. Active and inactive are the calls of the source. Rule for the calls: active = hit-call score of the fitted dose curve at least 0.9, where 1 is the maximum; inactive = score below 0.9.

Key:
[1] = ATG_PBREM_CIS: Attagene CIS-FACTORIAL HepG2 Assay for human Phenobarbital-responsive Enhancer Module (PBREM) (AID 2282955); details: HepG2 PBREM cis-reporter, Attagene multiplexed transcription; actives raise or lower the signal
Summary of the method: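 After a 24 h incubation with test chemical, transfected HepG2 cells yield total RNA; reporter-specific RT-PCR products are fluorescently labelled, HpaI-digested and resolved by capillary electrophoresis against ROX size standards.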

[2] = target: Paired box protein Pax-6 (Homo sapiens) (UniProt P26367); assay: ATG_Pax6_CIS: Attagene CIS-FACTORIAL HepG2 Assay for human Paired Box 6 (PAX6) (AID 2282956); details: HepG2 CIS-FACTORIAL PAX6 reporter transcription, RNA readout; actives raise or lower the signal
Chain of Paired box protein Pax-6 (Homo sapiens) (P26367 whole entry, looked up): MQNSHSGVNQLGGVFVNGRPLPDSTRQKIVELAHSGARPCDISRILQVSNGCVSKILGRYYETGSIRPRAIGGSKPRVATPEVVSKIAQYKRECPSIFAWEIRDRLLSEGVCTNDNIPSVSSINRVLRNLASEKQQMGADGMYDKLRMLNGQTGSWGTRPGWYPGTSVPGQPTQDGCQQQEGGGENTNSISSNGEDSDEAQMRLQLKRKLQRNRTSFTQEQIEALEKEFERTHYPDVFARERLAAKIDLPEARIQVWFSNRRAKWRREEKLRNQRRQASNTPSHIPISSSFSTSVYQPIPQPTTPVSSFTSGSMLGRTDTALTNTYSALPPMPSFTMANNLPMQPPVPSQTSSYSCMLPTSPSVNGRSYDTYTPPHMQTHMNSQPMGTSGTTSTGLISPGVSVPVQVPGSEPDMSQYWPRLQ
Summary of the method: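 After twenty-four hours of chemical exposure, transfected HepG2 cells are harvested for RNA. Cis-promoter reporter transcripts are amplified, fluorescently labelled and sized by capillary electrophoresis, with gain and loss of signal scored against DMSO.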

[3] = ATG_PXRE_CIS: Attagene CIS-FACTORIAL HepG2 Assay for human Pregnane X Receptor Element (PXRE) (AID 2282957); details: HepG2 Attagene CIS-FACTORIAL PXRE reporter, mRNA; actives raise or lower the signal
Summary of the method: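 HepG2 cells transiently transfected with cis-regulated multiple reporter transcription units; endogenous factor activity measured as reporter mRNA 24 h after dosing. RT-PCR, fluorescent primer extension, HpaI digestion, capillary electrophoresis; bidirectional fit versus DMSO baseline.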

[4] = ATG_PPRE_CIS: Attagene CIS-FACTORIAL HepG2 Assay for human Peroxisome Proliferator-activated Response Element (PPRE) (AID 2282958); details: HepG2 PPRE cis-element reporter, Attagene transcription factor profiling; actives raise or lower the signal
Summary of the method: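 Multiplexed reporter transcription units under cis-regulatory promoters were transfected into HepG2 cells to capture endogenous factor activity. A 24 h incubation preceded RNA isolation and fluorescent RT-PCR fragment analysis.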

[5] = ATG_RORE_CIS: Attagene CIS-FACTORIAL HepG2 Assay for human RAR-related Orphan Receptor Element (RORE) (AID 2282959); details: HepG2 Attagene cis-factorial RORE reporter, mRNA; actives raise or lower the signal
Summary of the method: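 Fluorescence intensity of reporter-specific cDNA fragments, separated by capillary electrophoresis, gives the signal. Source: HepG2 liver cells transiently transfected with cis-element reporters and exposed 24 h; DMSO-normalized bidirectional fit.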

[6] = target: Transcription factor Sp1 (Homo sapiens) (UniProt P08047); assay: ATG_Sp1_CIS: Attagene CIS-FACTORIAL HepG2 Assay for human Specificity Protein 1 (Sp1) (AID 2282961); details: HepG2 Sp1 cis-reporter transcription, actives raise or lower the signal
Chain of Transcription factor Sp1 (Homo sapiens) (P08047 whole entry, looked up): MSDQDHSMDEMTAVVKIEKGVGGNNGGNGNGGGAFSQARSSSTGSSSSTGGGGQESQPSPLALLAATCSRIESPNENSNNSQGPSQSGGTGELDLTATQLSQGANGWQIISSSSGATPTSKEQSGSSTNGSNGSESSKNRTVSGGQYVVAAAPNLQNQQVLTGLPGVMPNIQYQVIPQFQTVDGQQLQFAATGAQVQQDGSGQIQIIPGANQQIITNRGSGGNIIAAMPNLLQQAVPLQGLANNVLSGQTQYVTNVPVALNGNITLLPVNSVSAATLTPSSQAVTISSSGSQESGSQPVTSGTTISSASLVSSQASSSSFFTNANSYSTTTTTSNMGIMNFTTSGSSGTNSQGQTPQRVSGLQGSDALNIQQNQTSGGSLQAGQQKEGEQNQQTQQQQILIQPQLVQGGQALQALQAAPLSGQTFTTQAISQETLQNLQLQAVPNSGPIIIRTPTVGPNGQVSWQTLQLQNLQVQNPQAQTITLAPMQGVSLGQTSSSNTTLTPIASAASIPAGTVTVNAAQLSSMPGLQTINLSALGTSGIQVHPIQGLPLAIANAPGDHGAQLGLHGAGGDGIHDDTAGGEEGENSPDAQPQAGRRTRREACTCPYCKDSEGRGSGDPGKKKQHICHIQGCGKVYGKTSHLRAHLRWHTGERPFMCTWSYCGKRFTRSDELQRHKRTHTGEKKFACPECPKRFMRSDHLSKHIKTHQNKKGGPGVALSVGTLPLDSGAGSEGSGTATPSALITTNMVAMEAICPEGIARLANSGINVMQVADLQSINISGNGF
Summary of the method: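 Sp1-driven reporter mRNA, read as capillary electrophoresis fluorescence after RT-PCR, in transiently transfected HepG2 cells dosed for 24 h; signal change in either direction relative to DMSO.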

[7] = ATG_SREBP_CIS: Attagene CIS-FACTORIAL HepG2 Assay for human Sterol Regulatory Element Binding (SREBP) (AID 2282962); details: HepG2 Attagene cis-factorial SREBP reporter, mRNA; actives raise or lower the signal
Summary of the method: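 Twenty-four hours after chemical dosing of transfected HepG2 cultures, reporter RNA was converted to cDNA, amplified, end-labelled with 6-FAM and resolved by capillary electrophoresis. Responses were fitted relative to DMSO.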

[8] = target: Signal transducer and activator of transcription 3 (Homo sapiens) (UniProt P40763); assay: ATG_STAT3_CIS: Attagene CIS-FACTORIAL HepG2 Assay for human Signal Transducer and Activator of Transcription 3 (STAT3) (AID 2282963); details: HepG2, Attagene cis-factorial STAT3 reporter transcription; actives raise or lower the signal
Chain of Signal transducer and activator of transcription 3 (Homo sapiens) (P40763 whole entry, looked up): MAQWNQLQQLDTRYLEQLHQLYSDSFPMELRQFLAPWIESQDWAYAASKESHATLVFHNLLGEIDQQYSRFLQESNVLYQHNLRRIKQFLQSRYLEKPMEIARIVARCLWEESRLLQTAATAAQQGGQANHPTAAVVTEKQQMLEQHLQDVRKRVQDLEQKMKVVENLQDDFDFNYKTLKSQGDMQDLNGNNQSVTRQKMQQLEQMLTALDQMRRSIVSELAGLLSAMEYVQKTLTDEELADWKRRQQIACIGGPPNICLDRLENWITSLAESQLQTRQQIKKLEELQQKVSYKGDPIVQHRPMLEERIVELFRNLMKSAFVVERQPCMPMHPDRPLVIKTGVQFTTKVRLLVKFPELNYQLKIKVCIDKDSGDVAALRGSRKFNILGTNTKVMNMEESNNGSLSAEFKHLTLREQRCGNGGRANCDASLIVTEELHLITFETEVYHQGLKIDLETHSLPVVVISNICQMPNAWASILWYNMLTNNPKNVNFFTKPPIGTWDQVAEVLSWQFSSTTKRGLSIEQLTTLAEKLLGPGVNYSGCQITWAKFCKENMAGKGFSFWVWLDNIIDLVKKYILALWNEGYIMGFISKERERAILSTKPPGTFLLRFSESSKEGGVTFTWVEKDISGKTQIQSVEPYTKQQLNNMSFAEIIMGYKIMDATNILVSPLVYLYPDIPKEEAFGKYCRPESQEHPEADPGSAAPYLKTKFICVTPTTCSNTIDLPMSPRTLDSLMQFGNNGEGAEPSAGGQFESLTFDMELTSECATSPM
Summary of the method: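 HepG2 cells transiently transfected with cis-element-driven multiple reporter transcription units; after 24 h chemical exposure, reporter mRNA measured by RT-PCR, 6-FAM primer-extension labelling, HpaI digestion and capillary electrophoresis. Bidirectional fitting versus DMSO baseline.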

[9] = ATG_TA_CIS: Attagene CIS-FACTORIAL HepG2 Assay for human TA Basal Promoter (AID 2282964); details: HepG2 Attagene CIS-factorial TA basal promoter reporter; actives raise or lower the signal
Summary of the method: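 Read-out: fluorescent reporter-transcript fragments resolved by capillary electrophoresis after RT-PCR and HpaI digestion. Source: HepG2 cells carrying transiently transfected multi-reporter cis constructs, treated 24 h. Endpoint fitted bidirectionally relative to DMSO.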

[10] = ATG_Sox_CIS: Attagene CIS-FACTORIAL HepG2 Assay for human SRY-box transcription factor (SOX) (AID 2282960); details: HepG2 Attagene cis-factorial SOX reporter, mRNA; actives raise or lower the signal
Summary of the method: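 After 24 h of chemical treatment, transfected HepG2 reporter cells are lysed for total RNA. Transcript levels come from RT-PCR with labelled primer extension and capillary electrophoresis, analysed bidirectionally versus DMSO.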

Measured: AC50

c1ccc2cc3ccccc3cc2c1
not listed: [10]
inactive: all other assays above

OCCOCCOCCO
not listed: [4]
inactive: all other assays above

CCCCCCOC(=O)CC(CC(=O)OCCCCCC)(OC(=O)CCC)C(=O)OCCCCCC
active: [3] 0.922 µM
not listed: [9] | [10]
inactive: all other assays above

O=S(=O)(O)CCC(F)(F)C(F)(F)C(F)(F)C(F)(F)C(F)(F)C(F)(F)F
inactive: [1] | [2] | [3] | [6] | [7] | [8]

OCc1c[nH]c2ccccc12
active: [1] 5.11 µM [middle of 4 runs] | [2] 6.46 µM and 23.1 µM and 38.2 µM
inactive: [1] | [2] | [6] | [7] | [8] | [9]

CCCCC(CC)C(=O)OCCOCCOCCOC(=O)C(CC)CCCC (stereo unspecified)
active: [3] 27.5 µM
not listed: [4] | [10]
inactive: all other assays above

OCCC(F)(F)C(F)(F)C(F)(F)C(F)(F)F
not listed: [5]
inactive: all other assays above

CC(=O)c1ccccc1
not listed: [4] | [5] | [9]
inactive: all other assays above

FC(F)(F)C(F)(F)C(F)(F)C(F)(F)C(F)(F)C(F)(F)I
not listed: [4] | [9]
inactive: all other assays above

CNC(C)=O
active: [3] 26.1 µM
not listed: [4]
inactive: all other assays above

NC(=O)N(O)[C@@H]1COc2cc(OCc3ccccc3)ccc21
not listed: [9]
inactive: all other assays above

C[Si](C)(C)C(F)(F)C(F)(F)C(F)(F)F
not listed: [5] | [10]
inactive: all other assays above

CCCCCCCC1CCC(=O)O1 (stereo unspecified)
not listed: [5] | [9] | [10]
inactive: all other assays above

O=C(O)[C@H](O)[C@@H](O)C(=O)O
not listed: [4] | [9] | [10]
inactive: all other assays above

FC(F)=C(F)C(F)(F)C(F)(F)C(F)(F)C(F)(F)C(F)(F)C(F)(F)F
not listed: [4]
inactive: all other assays above

CCCOc1ccc(S(=O)(=O)N2CCN(CC)CC2)cc1-c1nc2c(CC)n(Cc3ccccn3)nc2c(=O)[nH]1
active: [1] 2.66 µM | [2] 40.2 µM | [3] 1.18 µM | [7] 27.5 µM
inactive: [10] | [6] | [8] | [9]

CCOc1ccc2[nH]cc(C(=O)NCc3ccccc3)c(=O)c2n1
inactive: [1] | [2] | [6] | [7] | [8]
active: [3] 26.7 µM

CC(C)c1nnc2ccc(-c3ocnc3-c3cc(F)ccc3F)cn12
active: [1] 83.4 µM | [3] 26.5 µM | [6] 125 µM
not listed: [9] | [10]
inactive: all other assays above

C[C@@H](Oc1ccc(CNC(=O)c2cccnc2Oc2ccc3c(c2)OCO3)c(F)c1)C(=O)O
not listed: [4] | [9]
inactive: all other assays above

Cc1cccc(O)c1C
active: [3] 31.1 µM
inactive: [1] | [2] | [3] | [5] | [10] | [6] | [7] | [8] | [9]

O=C(O)CO
not listed: [5] | [9]
inactive: all other assays above

Nc1ccn([C@@H]2O[C@H](CO)[C@@H](O)[C@@H]2O)c(=O)n1
not listed: [5] | [9]
inactive: all other assays above

COS(C)(=O)=O
not listed: [9] | [10]
inactive: all other assays above

O=S(=O)(O)c1ccc(N=Nc2c(O)ccc3cc(S(=O)(=O)O)ccc23)cc1
not listed: [4] | [5]
inactive: all other assays above

c1ccc2ncccc2c1
not listed: [5] | [10]
inactive: all other assays above

Cn1cc[nH]c1=S
not listed: [4] | [10]
inactive: all other assays above

OCC(CO)(CO)CO
not listed: [4] | [5]
inactive: all other assays above

Cc1nccn1-c1ccc(Sc2cccc(C3(C(N)=O)CCOCC3)c2)cc1
active: [1] 3.41 µM | [6] 2.31 µM | [7] 2.08 µM
not listed: [4] | [5]
inactive: all other assays above

NC(=O)N1c2ccccc2C=Cc2ccccc21
not listed: [3] | [5] | [9]
inactive: all other assays above

NC(N)=O
not listed: [3] | [4] | [10]
inactive: all other assays above

CCc1cccc(CC)c1N
not listed: [3] | [4] | [9]
inactive: all other assays above

NNC(=O)c1ccncc1
not listed: [3] | [5]
inactive: all other assays above

OC[C@H]1O[C@@](CO)(O[C@H]2O[C@H](CO)[C@@H](O)[C@H](O)[C@H]2O)[C@@H](O)[C@@H]1O
inactive: [1] | [2] | [3] | [6] | [7] | [8]

FC(F)(F)COC(OCC(F)(F)F)OCC(F)(F)F
inactive: [1] | [2] | [3] | [6] | [7] | [8]

O=C(Cl)C(F)(F)C(F)(F)C(F)(F)C(=O)Cl
not listed: [3] | [4] | [10]
inactive: all other assays above

O=c1[nH]cnc2c1ncn2[C@H]1CC[C@@H](CO)O1
not listed: [3] | [5] | [10]
inactive: all other assays above

C=CCc1cc(S(=O)(=O)c2ccc(O)c(CC=C)c2)ccc1O
inactive: [1] | [6] | [8]
active: [2] 33.4 µM | [4] 8.96 µM | [7] 9.26 µM

CCn1nc(C)c2c1C(=O)NCC(c1ccc(O)cc1)=N2
active: [7] 2.82 µM
not listed: [3] | [5]
inactive: all other assays above

Cc1ccc(S(=O)(=O)NC(=O)NN2CCCCCC2)cc1
not listed: [3] | [5] | [9]
inactive: all other assays above
